The text below walks through data of PubChem BioAssay.

A short description of test [1]: liver-stage malaria parasite growth inhibition, primary screen, cell-based, HepG2, luciferase luminescence, HepG2 viability (AID 624349; in the data active means parasite load remaining mostly below about 12%, no sharp cut-off; inactive means mostly above about 10%;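 further: 100% = mean of DMSO negative control wells on the same plate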). The following applies: P. berghei liver stage in HepG2, luciferase luminescence, concentration not given here; parasite load remaining: stronger effect = lower value; viability: measured here: HepG2 viability without parasites.
Test [2] deals with 6-phosphogluconate dehydrogenase, decarboxylating (Homo sapiens) (UniProt P52209). In words: 6PGD enzyme inhibitors, primary screen, biochemical, human, recombinant enzyme, NADPH absorbance (AID 1159550;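 active means at least 20% inhibition of 6-phosphogluconate dehydrogenase activity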). The following applies: recombinant 6PGD, NADPH absorbance 341 nm; at 10 µM; stronger effect = higher value.
The nature of test [3]: sensitizers of A549 cells to miR-34 induction, primary screen, imaging, A549 dox-inducible miR-34, nuclei and caspase counts (AID 1347080). Conditions: A549 miR-34 inducible, Hoechst nuclei count, 48 h.
Test [4] in a line: survival rescue of mitochondrial mutant cells in low glucose, primary screen, MELAS cybrids, Rieske KO mouse fibroblasts, CellTiter-Glo (AID 1508586;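 active means mean z-score across replicates of 1.96 or higher in either the MELAS or the Rieske mutant cell line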;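 further: z relative to plate mean and SD of compound and empty wells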). (In general: Cellular ATP, detected with luciferase, serves as a proxy for viable cell number.)
Test [5] has as its target NAD(+) hydrolase SARM1 (Homo sapiens) (UniProt Q6SZW1). In words: SARM1 TIR NADase inhibitors, cell lysate, NAD-Glo luminescence (AID 1508614;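 active means compound whose remaining NAD level is above about 45 nM, limit read from the data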). Conditions: SAM-TIR HEK293T lysate NADase, at 1 µM, stronger effect = higher value.
The target in test [6] is Mitogen-activated protein kinase 7 (Homo sapiens) (UniProt Q13164). In words: ERK5 transactivation activators in reporter cells, primary screen, cell-based, HTS (AID 1508626;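 active means luciferase signal above three times the same-plate solvent-only control wells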;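 further: luciferase driven by Gal4-ERK5 fusion binding five Gal4 sites before minimal TATA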). The following applies: HeLa Gal4-ERK5 transactivation, 18 h, at 5 µM, stronger effect = higher value.
The nature of test [7]: polyglutamine-triggered caspase-3 activation inhibitors, cell-based (AID 1583). The following applies: polyglutamine-induced caspase-3 activation, cell assay; stronger effect = higher value;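 tested at 10 µM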.
Test [8] can be described thus: suppressors of polyQ aggregation in yeast, 75Q-TubU reporter (AID 1593). Conditions: Yeast 75Q polyglutamine aggregation reporter.
Test [9] in a line: rescue of polyQ-huntingtin neuronal dysfunction in worms, whole organism, C. elegans mechanosensory neurons, N-terminal huntingtin (AID 1599). Conditions: touch response, stronger effect = higher value.
Test [10] can be described thus: inhibitors of mitochondrial cytochrome c release, biochemical, purified mitochondria (AID 1603).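 Further: mouse liver mitochondria challenged with calcium chloride; signal normalized to the plate average as 100%.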 The following applies: stronger effect = lower value.
Test [11] in a line: inhibitors of polyQ protein aggregation (AID 1604). The following applies: polyglutamine-induced protein aggregation inhibition assay; stronger effect = higher value; tested at 2.5 µM.
The nature of test [12]: enhancers of glutamate uptake in motor neurons, MN-1 cell line (AID 1612).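 Further: tested at 1 µM final; 0% = mean of DMSO vehicle wells on each plate; positive means more glutamate uptake than control and negative means less.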 The following applies: MN-1 motor neuron cells, stronger effect = higher value.
A short description of test [13]: suppressors of polyglutamine aggregation in yeast, 75Q-TubH (AID 1616). The following applies: S. cerevisiae 75Q-TubH polyglutamine aggregation suppression; stronger effect = higher value.
Test [14] is described as follows: viability rescue of complex I mutant cybrids, primary screen, cell-based, galactose medium, ATP luminescence (AID 1645843;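 active means z-score of at least 1.8 in each of two replicates, scored against plate mean and spread of sample wells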;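 further: positive z means more ATP and so rescue of galactose-driven cybrid death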). The following applies: complex I mutant cybrid cells, 72 h, stronger effect = higher value.
Test [15] in a line: LFS_MB_P medulloblastoma growth inhibition, cell-based, chromothripsis tumors, cisplatin or BGB combos (AID 1671449; in the data active means inhibition above about 80%;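 further: cells exposed for 96 hours; 0% = vehicle DMSO and 100% = killing by high DMSO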). Conditions: LFS_MB_P medulloblastoma cells.
A short description of test [16]: HDN33 neuroblastoma growth inhibition, cell-based, chromothripsis tumors, cisplatin or BGB combos (AID 1671450; in the data active means inhibition above about 80%;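 further: cells exposed to compound for four days; 0% = vehicle DMSO and 100% = cell killing by high DMSO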). The following applies: HDN33 neuroblastoma cells, stronger effect = higher value.
Test [17] can be described thus: ICB984 medulloblastoma cell growth inhibition, synergistic combos for chromothripsis tumors, cisplatin or BGB combos (AID 1671451; call rule not given here;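 further: cells exposed for 96 hours before readout; 0% = vehicle DMSO and 100% = killing by high DMSO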). The following applies: ICB984 medulloblastoma cells, drug combinations, stronger effect = higher value.
Test [18] can be described thus: HTB85 osteosarcoma cell growth inhibition, synergistic combos for chromothripsis tumors, BGB or cisplatin IC20 combos (AID 1671453; in the data active means inhibition above about 80%;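 further: cells exposed for 96 hours before readout; 0% = vehicle DMSO and 100% = high DMSO killing control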). Conditions: HTB85 osteosarcoma cells, drug combinations, stronger effect = higher value.
Where [19] appears, read: stronger effect = lower value, cell number ratio, induced over uninduced.
Where [20] appears, read: measured here: relative caspase fold change +Dox/-Dox.
[21] abbreviates: measured here: total cells with miR-34 induction, stronger effect = lower value.
[22] abbreviates: measured here: total cells without miR-34 induction.
[23] abbreviates: MELAS cybrid survival, CellTiter-Glo 48 h, stronger effect = higher value.
Setting [24] is: Rieske KO mouse fibroblast survival, CellTiter-Glo 72 h.

“And” between values parts separate entries of the source, which are not always exact repeats. Equal entries are not always repeated. For some of these results: Potency and affinity values are given separately. The source made the active and inactive calls.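 How the source made its calls, unless noted: active means compounds whose cell count with miR-34 switched on is under 0.7 times the count with it off; inactive means the rest.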

Sequence of 6-phosphogluconate dehydrogenase, decarboxylating (Homo sapiens) (P52209 whole entry, looked up): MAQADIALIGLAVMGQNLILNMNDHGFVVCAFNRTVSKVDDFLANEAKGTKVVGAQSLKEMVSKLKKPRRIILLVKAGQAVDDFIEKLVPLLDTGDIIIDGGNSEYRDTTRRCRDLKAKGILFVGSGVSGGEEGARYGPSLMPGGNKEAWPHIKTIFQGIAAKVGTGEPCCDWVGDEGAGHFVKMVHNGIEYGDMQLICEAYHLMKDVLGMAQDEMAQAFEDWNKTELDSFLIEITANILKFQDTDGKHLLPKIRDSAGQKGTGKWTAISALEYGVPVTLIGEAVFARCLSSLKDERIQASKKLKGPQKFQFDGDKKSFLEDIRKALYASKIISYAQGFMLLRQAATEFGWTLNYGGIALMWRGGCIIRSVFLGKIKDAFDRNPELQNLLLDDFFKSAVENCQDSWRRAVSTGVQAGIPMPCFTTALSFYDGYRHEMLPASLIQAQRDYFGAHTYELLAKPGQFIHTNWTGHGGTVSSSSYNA
Sequence of Mitogen-activated protein kinase 7 (Homo sapiens) (Q13164 whole entry, looked up, the tested form may be a part): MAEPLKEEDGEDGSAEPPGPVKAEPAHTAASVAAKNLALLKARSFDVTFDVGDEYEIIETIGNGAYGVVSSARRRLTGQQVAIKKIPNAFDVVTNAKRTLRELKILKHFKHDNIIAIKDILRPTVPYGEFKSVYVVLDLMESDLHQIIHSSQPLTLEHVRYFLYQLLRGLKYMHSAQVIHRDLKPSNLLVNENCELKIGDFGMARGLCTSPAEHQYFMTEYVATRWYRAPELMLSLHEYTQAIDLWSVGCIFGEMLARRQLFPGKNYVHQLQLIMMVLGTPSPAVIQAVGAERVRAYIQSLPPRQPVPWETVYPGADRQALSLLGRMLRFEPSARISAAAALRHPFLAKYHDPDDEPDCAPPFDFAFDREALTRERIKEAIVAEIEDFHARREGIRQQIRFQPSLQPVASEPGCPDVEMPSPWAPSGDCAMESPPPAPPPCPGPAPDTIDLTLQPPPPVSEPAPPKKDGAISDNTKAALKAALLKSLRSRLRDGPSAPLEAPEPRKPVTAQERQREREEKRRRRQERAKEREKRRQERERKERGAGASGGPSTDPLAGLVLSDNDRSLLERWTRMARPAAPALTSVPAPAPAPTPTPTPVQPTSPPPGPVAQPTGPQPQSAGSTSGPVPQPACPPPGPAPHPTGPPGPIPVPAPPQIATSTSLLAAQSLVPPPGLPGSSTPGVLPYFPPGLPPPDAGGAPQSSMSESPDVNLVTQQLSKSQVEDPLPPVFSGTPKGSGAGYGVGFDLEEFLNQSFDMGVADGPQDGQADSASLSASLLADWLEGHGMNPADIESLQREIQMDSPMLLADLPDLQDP
Sequence of NAD(+) hydrolase SARM1 (Homo sapiens) (Q6SZW1 whole entry, looked up, the tested form may be a part): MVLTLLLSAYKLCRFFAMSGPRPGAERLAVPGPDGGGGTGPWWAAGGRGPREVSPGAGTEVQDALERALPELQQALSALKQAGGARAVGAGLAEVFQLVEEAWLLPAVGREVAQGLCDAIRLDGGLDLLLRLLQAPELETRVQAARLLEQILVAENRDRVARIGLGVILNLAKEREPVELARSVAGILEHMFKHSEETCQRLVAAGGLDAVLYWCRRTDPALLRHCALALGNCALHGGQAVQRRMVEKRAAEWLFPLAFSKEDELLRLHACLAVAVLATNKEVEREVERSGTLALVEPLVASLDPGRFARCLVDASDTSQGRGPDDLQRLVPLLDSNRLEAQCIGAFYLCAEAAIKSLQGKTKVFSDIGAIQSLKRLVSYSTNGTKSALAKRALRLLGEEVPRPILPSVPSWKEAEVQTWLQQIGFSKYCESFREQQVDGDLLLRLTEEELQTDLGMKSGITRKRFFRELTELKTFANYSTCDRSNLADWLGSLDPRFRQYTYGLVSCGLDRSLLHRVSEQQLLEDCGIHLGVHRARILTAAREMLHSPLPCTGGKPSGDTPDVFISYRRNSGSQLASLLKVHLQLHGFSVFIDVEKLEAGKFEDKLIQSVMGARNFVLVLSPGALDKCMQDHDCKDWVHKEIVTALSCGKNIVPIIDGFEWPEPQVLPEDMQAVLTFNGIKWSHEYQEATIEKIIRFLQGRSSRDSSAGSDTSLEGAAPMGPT

The term viability denotes a read-out of living cells in per cent, often relative to untreated cells. Broadly, the inhibition is the drop in the measured response relative to a control, in per cent. `CN1[C@@H]2CC[C@H]1CC(OC(=O)[C@H](CO)c1ccccc1)C2` (stereo partly drawn): in [1], the parasite load remaining was 60.1% (inactive). Further, the viability in test [1] worked out at 43.8%. Further, the inhibition in test [2] was -17.7% (inactive). Besides, the fold change in test [3] (setting [19]) was 0.891 (inactive); in test [3] (setting [20]), 1.14. Moreover, the values for the cell count in [3] (setting [21]) and in [3] (setting [22]) were 8370 and 9390, respectively. The z-score in test [4] (setting [23]) was -0.995 (inactive); in test [4] (setting [24]) it was -0.351. The remaining NAD in test [5] is 10 nM (inactive). Moreover, the luciferase signal in test [6] is 144 AU (inactive).
For the compound `CC(Oc1ccccc1)C(=O)N[C@@H]1C(=O)N2[C@@H]1SC(C)(C)[C@@H]2C(=O)O` (stereo partly drawn), the results for the inhibition in [7] and in test [2] were 11.2% and 1.89% (inactive), respectively. The same compound registered a score in test [8] of 1.4. Also, in test [9], the rescue above control was -10.5. The cytochrome c release ratio in [10] is 1.15. In addition, the inhibition of aggregation in [11] came out at 78.9%. For the same compound, the glutamate uptake change in test [12] worked out at 10.6%. Also, the aggregation suppression score in test [13] turned out to be 1.29. In addition, in test [1], the parasite load remaining is 116% (inactive) and 55% (inactive). For the same compound, in test [1], the viability was 109% and 84.1%. For the same compound, the fold change was 0.935 (inactive) and 0.907 (inactive) in [3] (setting [19]); 1.21 and 2.74 in test [3] (setting [20]). For the same compound, the cell count in [3] (setting [21]) was 8390 and 12400; in test [3] (setting [22]) it was 8980 and 13600. Moreover, the figures for the z-score in test [4] (setting [23]) and in test [4] (setting [24]) were -0.192 (inactive) and -0.917, respectively. Moreover, the remaining NAD in test [5] was 10 nM (inactive). For the same compound, the luciferase signal in [6] is 36 AU (inactive).
Consider `CN(C)CCCO[C@@H]1[C@H]2OC(C)(C)O[C@H]2O[C@@H]1[C@H](O)CO`, for which the parasite load remaining in test [1] is 63.5% (inactive). The viability in test [1] was found to be 92.5%. In test [2], the inhibition is 8.75% (inactive). The fold change in test [3] (setting [19]) was 0.9 (inactive); in [3] (setting [20]), 1.16. Moreover, the cell count in test [3] (setting [21]) worked out at 9050; in test [3] (setting [22]), 10100. Besides, the results for the z-score in test [4] (setting [23]) and in test [4] (setting [24]) were 0.565 (inactive) and -0.271, respectively. Besides, the luciferase signal in [6] is 44 AU (inactive).
For the compound `COC1C(OC(N)=O)C(O)C(Oc2ccc3c(O)c(NC(=O)c4ccc(O)c(CC=C(C)C)c4)c(=O)oc3c2C)OC1(C)C` (stereo not drawn), the inhibition in test [2] was -15.7% (inactive); in test [15] (at 0.5 µM, stronger effect = higher value) it was -3.51% (inactive); in [15] (measured here: combination with BGB IC20, at 0.005 µM), -14%; in [15] (measured here: combination with BGB IC40, at 0.005 µM), -18.4%; in test [15] (measured here: combination with BGB IC40, at 0.05 µM), -8.09%; in [15] (measured here: combination with cisplatin, at 0.5 µM, stronger effect = higher value), -1.03%. For the same compound, the inhibition is -41% in [15] (measured here: combination with cisplatin, at 5 µM, stronger effect = higher value); -12% in test [16] (BGB combo, at 5 µM); -8.11% (inactive) in [16] (at 0.5 µM); 0.721% in test [16] (cisplatin combo, at 5 µM); 3.35% in test [16] (measured here: with BGB IC20 combination, at 0.5 µM); 2.19% in [16] (measured here: with cisplatin IC20 combination, at 0.5 µM). The inhibition in test [16] (single agent, at 5 µM) was -35.9%; in test [17] (BGB IC20 combo, at 0.005 µM), -23.7%; in test [17] (BGB IC40 combo, at 0.005 µM) it was -54.1%; in test [17] (BGB IC40 combo, at 0.05 µM) it was -30.8%; in test [17] (at 0.5 µM) it was -1.24% (inactive); in [17] (cisplatin combo, at 0.05 µM), -30.8%. For the same compound, the inhibition in test [17] (cisplatin combo, at 0.5 µM) is -1.05%; in [17] (cisplatin combo, at 5 µM) it was -22.8%; in test [17] (measured here: 5 uM single agent, at 5 µM), -16.3%; in test [18] (at 0.5 µM), -17.6% (inactive); in test [18] (measured here: with BGB IC20, at 0.5 µM), -24%; in test [18] (measured here: with BGB IC20, at 5 µM), 20.3%. Moreover, the inhibition in test [18] (measured here: with cisplatin IC20, at 0.5 µM) is -30.3%; in test [18] (measured here: with cisplatin IC20, at 5 µM) it was -20.2%; in test [18] (single agent, at 5 µM) it was -19%. The fold change was 0.913 (inactive) and 0.926 (inactive) in [3] (setting [19]); 2.12 and 1.18 in test [3] (setting [20]). For the same compound, the cell count in [3] (setting [21]) was 9290 and 8980; in [3] (setting [22]) it was 10200 and 9700. For the same compound, the z-score is -0.751 (inactive) and -0.28 (inactive) in [4] (setting [23]); -1.31 and -0.896 in test [4] (setting [24]); 0.215 (inactive) in test [14].
